target: C3orf64; assay: pooled miR-30 sensor sort-seq; sequence = guide strand; details: shRNA
Further: reference of the scale not given here.

Question: For TTAGCATCTTCTATAGGTCTGA, which sensor-assay potency score (higher = more potent) is on record?
Answer: 0.396

Question: How did the sensor-assay potency score (higher = more potent) turn out when TTAGTTGATCTAAAAACCCAAG was run?
Answer: -1.13

Question: With TTAATCACAAATGCTCTCCATG as the sequence, how does the sensor-assay potency score (higher = more potent) read?
Answer: -0.629

Question: With TAAACAAGTTGGAACACTCTGG as the sequence, how does the sensor-assay potency score (higher = more potent) read?
Answer: 0.509

Question: Which sensor-assay potency score (higher = more potent) does the source give for TATAACATGGTCCTATAGCTTG here?
Answer: -1.11

Question: With TATATGGACAAAGAGAGTCTTT as the sequence, how does the sensor-assay potency score (higher = more potent) read?
Answer: -0.594

Question: Which sensor-assay potency score (higher = more potent) does the source give for TAGAAGACTGTTCCAATCCTTT here?
Answer: -0.485

target: C4orf27; assay: as above; details: shRNA

Question: For TTAGTCTCTCCTCATCACTTGC, which sensor-assay potency score (higher = more potent) is on record?
Answer: -0.932

Question: For TTCATCATTAGCAAACTGCACA, which sensor-assay potency score (higher = more potent) is on record?
Answer: -0.513

Question: How did the sensor-assay potency score (higher = more potent) turn out when TTTATCTACTGGAACAACCAAG was run?
Answer: -0.789

Question: Which sensor-assay potency score (higher = more potent) does the source give for TTATACAATTTTTCTTTGCTTC here?
Answer: -0.21

Question: With TCTACTGGAACAACCAAGCCTG as the sequence, how does the sensor-assay potency score (higher = more potent) read?
Answer: -0.00895

Question: Which sensor-assay potency score (higher = more potent) does the source give for TTATCTACTGGAACAACCAAGC here?
Answer: -0.86

Question: How did the sensor-assay potency score (higher = more potent) turn out when TTCTTTTCGAAGGTCACTGGAG was run?
Answer: -0.538

Question: Which sensor-assay potency score (higher = more potent) does the source give for TTCTCTTGAGGTCAGCATCTGT here?
Answer: -0.164

Question: TAATGGTCTGGAACTCAGGAGG was tested. Which sensor-assay potency score (higher = more potent) did it give?
Answer: -0.721

Question: How did the sensor-assay potency score (higher = more potent) turn out when TATGTTCTCTTGACTTCTGTTT was run?
Answer: -0.298

Question: TATTTCTCTAAGTTTTTTCGTC was tested. Which sensor-assay potency score (higher = more potent) did it give?
Answer: -0.0754

Question: With TATAATGATTTTCTACTTCTTT as the sequence, how does the sensor-assay potency score (higher = more potent) read?
Answer: -0.484

target: C4orf45; assay: as above; details: shRNA

Question: How did the sensor-assay potency score (higher = more potent) turn out when TAATCCTTTATGTAGTCTGGAC was run?
Answer: -0.844

Question: Which sensor-assay potency score (higher = more potent) does the source give for TTTTTCTAACGCCAGATGCTGT here?
Answer: -0.936

Question: With TCTCTGATCAGTGTCCTCGAAA as the sequence, how does the sensor-assay potency score (higher = more potent) read?
Answer: -0.979

Question: For TTATATTTTGCTGGCAAGCTTC, which sensor-assay potency score (higher = more potent) is on record?
Answer: -1.08

Question: How did the sensor-assay potency score (higher = more potent) turn out when TTTTGGTAGCTTCGGCAGCTTA was run?
Answer: -1.74

Question: Which sensor-assay potency score (higher = more potent) does the source give for TAGGTGGTTTGGAAGCTCTTGG here?
Answer: -0.261

Question: TTATACTGTGGTATTCTCCAAC was tested. Which sensor-assay potency score (higher = more potent) did it give?
Answer: -0.109

Question: How did the sensor-assay potency score (higher = more potent) turn out when TTAGGTGGTTTGGAAGCTCTTG was run?
Answer: -0.244

Question: With TTATGTAGTCTGGACCTGTAAA as the sequence, how does the sensor-assay potency score (higher = more potent) read?
Answer: -1.37

Question: For TTCCTTTTTTGGTAGCTTCGGC, which sensor-assay potency score (higher = more potent) is on record?
Answer: -0.246

Question: For TATTTTGCTGGCAAGCTTCTAT, which sensor-assay potency score (higher = more potent) is on record?
Answer: -0.0491

Question: Which sensor-assay potency score (higher = more potent) does the source give for ATAAATATCTGAGATCTCCAGT here?
Answer: 0.467

target: C5AR1; assay: as above; details: shRNA

Question: Which sensor-assay potency score (higher = more potent) does the source give for TTAACTCACTTACAAGAGCTTA here?
Answer: -0.512

Question: How did the sensor-assay potency score (higher = more potent) turn out when TAAACACCAGCAGAAAGCGGTC was run?
Answer: -1.02

Question: With TTCTACTTGTCTGTATTCTGAG as the sequence, how does the sensor-assay potency score (higher = more potent) read?
Answer: 0.386

Question: TCTACTTGTCTGTATTCTGAGT was tested. Which sensor-assay potency score (higher = more potent) did it give?
Answer: -0.792

Question: For TTGAGTGTCTTGGTGGACCGCG, which sensor-assay potency score (higher = more potent) is on record?
Answer: 0.0393

Question: AAGTGTAACAAATCGTGAGCGT was tested. Which sensor-assay potency score (higher = more potent) did it give?
Answer: -0.136

Question: For TACTCCTCCCGGACCACCCGGT, which sensor-assay potency score (higher = more potent) is on record?
Answer: -0.108

Question: Which sensor-assay potency score (higher = more potent) does the source give for TTCAGTCAACACGTTCCGGAGG here?
Answer: -1.26

Question: How did the sensor-assay potency score (higher = more potent) turn out when TTTTAAGCGAGAATCTTTCTAC was run?
Answer: 0.0632

Source: the OligoGym collection
